Bioassay records: PubChem, several laboratories
M1 antag: antagonists of rat M1 muscarinic receptor; B-score at 10 µM; Muscarinic acetylcholine receptor M1 (Rattus norvegicus), P08482; CHO-M1 cells, Fluo-4 calcium, ACh EC80 antagonist mode; active compounds read low; 64,000 tested, 3.4% active;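 active = calcium fluorescence response, raw or row-and-column corrected B-score, differing from the plate sample mean either way at a set confidence level, mostly lower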
hDAT+cocaine: changed hDAT dopamine uptake under cocaine IC80, either direction, primary screen, cocaine antagonist project, cell-based, LLC-PK1 hDAT, [14C]-dopamine uptake, MLSMR. B-score at 10 µM. 110,000 tested, 1.3% active. AID 449768, 2010. LLC-PK1 hDAT cells, [14C]-dopamine uptake with cocaine IC80; actives deviate in either direction. Sodium-dependent dopamine transporter (Homo sapiens), Q01959;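 active = Z score or B-score, a plate-position-corrected score, falls beyond the plate's 99.7% confidence bounds, in either direction; inactive = both scores lie inside the 99.7% bounds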;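 also: scored against the spread of the other compound wells on the same plate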
Target sequence (Q01959 whole entry, looked up): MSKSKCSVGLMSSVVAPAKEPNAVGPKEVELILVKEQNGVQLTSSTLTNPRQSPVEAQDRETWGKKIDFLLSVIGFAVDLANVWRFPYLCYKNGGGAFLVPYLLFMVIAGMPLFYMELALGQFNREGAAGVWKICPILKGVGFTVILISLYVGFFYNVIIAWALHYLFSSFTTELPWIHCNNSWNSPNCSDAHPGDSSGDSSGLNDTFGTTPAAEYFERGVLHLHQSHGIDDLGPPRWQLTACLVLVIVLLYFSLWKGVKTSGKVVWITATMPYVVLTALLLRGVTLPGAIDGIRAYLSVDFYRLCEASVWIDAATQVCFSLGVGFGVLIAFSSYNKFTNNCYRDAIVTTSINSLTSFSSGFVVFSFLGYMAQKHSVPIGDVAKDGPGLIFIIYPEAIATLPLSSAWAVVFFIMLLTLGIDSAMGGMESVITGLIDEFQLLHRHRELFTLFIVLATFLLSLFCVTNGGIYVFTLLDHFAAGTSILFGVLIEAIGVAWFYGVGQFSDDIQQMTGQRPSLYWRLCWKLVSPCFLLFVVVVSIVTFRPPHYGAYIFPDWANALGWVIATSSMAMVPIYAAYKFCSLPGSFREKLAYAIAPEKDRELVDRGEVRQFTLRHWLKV
D1 allo mod: D1 CRE-luciferase signal change, two-sided – cell-based, HEK293 D1, dopamine EC30, D1 allosteric modulator project, primary screen. 58,000 tested, 5.9% active. B-score at 10 µM. dopamine EC30 potentiation; actives deviate in either direction. D(1A) dopamine receptor (Homo sapiens), P21728. AID 641, 2007;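 active = luminescence count or its row- and column-corrected plate score outside the 99.7% band of the plate's sample wells, on either side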
FXIIa inh mix: human factor XIIa inhibitors, primary screen, biochemical, pooled compound mixtures, fluorogenic substrate; Coagulation factor XII (Homo sapiens), P00748; purified FXIIa; inhibition, % at 5 µM; 62,000 tested, 0.2% active;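 also: 0% = enzyme without compound and 100% = no enzyme blank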
FXIa inh mix: FXIa protease inhibitors in compound pools, primary screen, biochemical, 10-compound mixtures; inhibition, % at 5 µM; Coagulation factor XI (Homo sapiens), P03951; purified FXIa, fluorogenic substrate, pooled mixtures; AID 680, 2007; 62,000 tested, 0.19% active;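 also: each value is inhibition by a whole ten-compound pool holding the compound; 0% = enzyme with no mixture and 100% = wells lacking enzyme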
M1 agonist: M1 muscarinic receptor agonists, primary screen, CHO-M1 cells, Fluo-4 calcium, agonist mode | Muscarinic acetylcholine receptor M1 | Fluo-4 calcium fluorescence; active compounds read high | B-score at 10 µM | 64,000 tested, 3% active;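 active = fluorescence rise, raw or as B-score row- and column-corrected plate score, outside the 99.7% band of its plate's samples, either direction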
M1 antag conf: rat M1 muscarinic receptor antagonists, confirmation, CHO cells, Fluo-4 calcium, duplicate | shares compounds with M1 antag | ACh EC80 antagonism; active compounds read low | calcium response (max-min fluorescence) at 10 µM | 1,700 tested, 43% active | AID 677, 2007;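 active = calcium response below the same-plate mean of wells given acetylcholine alone at its 80%-effect dose, minus 3 SD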;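 also: raw fluorescence intensity difference in arbitrary instrument units and not normalized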
mGluR4 antag: human mGluR4 response to M1 antagonist hits, M1 allosteric modulator project, cell-based, antagonist mode, secondary assay 1; shares compounds with M1 antag; CHO-mGluR4 calcium flux, Fluo-4 fluorescence, glutamate EC80; active compounds read low; fluorescence response (max-min) at 10 µM; 1,700 tested, 0.9% active; AID 678, 2007;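 active = fluorescence response below the plate's average for near-maximal glutamate wells, less 3 SD of those wells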;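 also: raw unnormalized fluorescence span taken in the window right after glutamate addition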
* marks the source's active call; other numbers are inactive results; . = no result given. Most compounds without a hit are left out; they make up all but 7.4% or so of the library. Rule as the data show it, unless noted: active = inhibition above about 20% (passing the limit was not always enough); inactive = the rest.

SMILES	M1 antag	hDAT+cocaine	D1 allo mod	FXIIa inh mix	FXIa inh mix	M1 agonist	M1 antag conf	mGluR4 antag
CCOC(=O)C1=C(C)Nc2nc3ccccc3n2C1c1ccncc1 (configuration not stated)	0.568	0.165	0.907	12.9	-2.9	0.0485	.	.
CN1CCN(CCCNC(=O)c2cc3c(=O)n(C)c4ccccc4c3s2)CC1	-2.77*	-1.22	-1.14	-2.5	-5.3	0.0502	434	196
Cn1c(CCN2CCCCC2)nc2cc(NS(=O)(=O)c3ccc(Cl)cc3)ccc21	-3.13*	-0.0223	-1.32	2.7	12.6	-0.92	305*	243
O=c1[nH]c(=O)n(CCO)c2nnn(Cc3ccccc3)c12	-3.3*	-0.536	.	3.8	9.8	-1.29	579	244
O/N=C/CCn1c(=S)sc2ccccc21	-0.393	-0.014	-0.012	4.4	7.9	-0.266	.	.
CCN(CC)c1ccc(C2CC(=O)NC3=C2C(=O)CC(C)(C)C3)cc1 (configuration not stated)	-3.17*	0.325	0.606	12.5	7.8	0.231	381*	252
COc1ccc(C(=O)Nc2ccccc2N2CCOCC2)cc1Br	0.00493	-0.176	.	.	.	1.58	.	.
Cc1nnc(C)c2c(C)n(Cc3ccc4c(c3)OCO4)c(C)c12	-4.54*	1.27	-0.983	11.3	-0.4	0.253	535*	203
Cc1ccc(N(C(=O)Cn2nnc3ccccc32)C(C(=O)NC2CCCCC2)c2cn(C)nc2C)cc1 (configuration not stated)	-0.053	-0.0257	.	5.1	5.4	0.368	.	.
O=C(CCCSc1nc2ccccc2s1)Nc1nccs1	-2.72*	-1.4	2.07	7.1	6.1	-0.0483	620	243
O=C(Nc1ccc(Cl)c(Cl)c1)N(Cc1cccnc1)Cc1ccco1	-0.551	.	-2.4	7.8	6.1	0.127	.	.
Cn1c(SCC(=O)N2CCCCC2)nc2c([nH]c3ccccc32)c1=O	-3.48*	-1.07	-0.589	-21.4	5.2	0.18	443*	260
COC(=O)c1ccc2[nH]c(C)cc(=O)c2c1	-6.47*	0.0552	0.32	-40.2	-5.3	-0.0366	210*	186
O=C(Nc1nccs1)c1cnccn1	.	-0.299	.	0.6	5.7	.	.	.
CCOC(=O)C1CCCN(Cc2cc(Br)ccc2OC)C1 (configuration not stated)	.	0.253	-4.75	0.3	-2.2	.	.	.
CCN(CC)S(=O)(=O)c1ccc(-c2nnc(SCC(=O)N3CCc4ccccc43)o2)cc1	-0.258	0.164	-0.137	-1.7	5.6	0.0425	.	.
COC(=O)c1sccc1NC(=O)c1c(C)noc1C	2.03	-0.24	1.3	0.1	6.2	0.268	.	.
Cn1c(-c2cccc(Br)c2)cnc1NCc1cccnc1	-6.92*	0.717	-1.3	6.1	5.9	-0.0229	40.2*	166
CC1=C(C#N)C(c2cn(-c3ccccc3)nc2-c2cccs2)C(C#N)=C(C)N1	0.633	0.271	.	2.7	-5.0	-0.541	.	.
CN(Cc1nc(-c2ccccn2)no1)S(=O)(=O)c1ccc(Br)cc1	-0.468	-0.244	1.19	8.9	9.7	0.348	.	.
CCCCOc1ccccc1NC(=O)CC1SC(=NCC)N(CC)C1=O (configuration not stated)	-2.83*	0.00547	.	-8.2	-5.9	1.5	575	232
Nc1c(NCCC2=CCCCC2)c(=O)[nH]c(=O)n1Cc1ccccc1	-0.00988	.	.	5.7	-5.6	-0.65	.	.
COc1cccc(C(=O)Cn2c(=N)n(C)c3ccccc32)c1	-4.95*	0.514	-0.492	0.9	6.1	-0.302	443*	258
C=CCn1c(SCCN2CCOCC2)nc2c1c(=O)[nH]c(=O)n2C	-0.0391	1.39	0.114	1.9	12.3	-0.619	.	.
COc1ccccc1OCC(=O)Nc1ccccc1C(=O)NCc1ccco1	.	0.905	.	.	.	.	.	.
SMILES	M1 antag	hDAT+cocaine	D1 allo mod	FXIIa inh mix	FXIa inh mix	M1 agonist	M1 antag conf	mGluR4 antag
Cc1csc(NC(=O)CSc2ncnc3c2cnn3-c2ccccc2Cl)n1	-2.73*	0.241	-2.1	3.9	0.7	3.93	501	184
CCCOc1ccc(C2NC(=O)NC2=O)cc1 (configuration not stated)	-0.102	-0.882	.	.	.	-0.483	.	.
O=C(CCCCCn1c(=O)[nH]c2ccccc2c1=O)NCCCN1CCN(c2ccccc2F)CC1	-3.55*	.	-1.84	6.7	0.7	0.309	506	220
Cn1c(C(=O)N2CCCC(C(=O)NCCc3ccccc3)C2)cc2sccc21 (configuration not stated)	-6.11*	-0.94	-0.481	9.4	5.6	-1.12	328*	248
Cn1c(CCN2CCN(c3ccccc3)CC2)nc2cc(NC(=O)c3ccco3)ccc21	-5.51*	.	-2.53	-0.7	0.4	0.595	125*	203
OCCOCCn1c(C(CO)Nc2nc(-c3ccccc3Br)cs2)nc2ccccc21 (configuration not stated)	.	0.974	.	.	.	.	.	.
O=C(CCNS(=O)(=O)c1cccc2nonc12)N1CCN(c2cccc(Cl)c2)CC1	-3.13*	-0.267	.	2.1	-5.4	0.187	253*	251
Cc1oc(-c2ccccc2)nc1CS(=O)CC(=O)O (configuration not stated)	.	-1.37	.	.	.	.	.	.
COc1cccc(NC(=O)CSc2nnc(-c3cc(C)n(-c4ccccc4)c3C)o2)c1	-2.6*	0.0667	-2.85	9.3	-12.3	0.205	504	237
CS(=O)CSc1nc2c(cc1C#N)CCCC2 (configuration not stated)	-9.31*	-1.73	0.502	2.9	3.2	-0.198	260*	203
Cn1c(C(=O)NCCN2CCN(Cc3ccccc3)CC2)cc2c(=O)n(C)c3ccccc3c21	-6.91*	3.16*	-0.541	4.3	0.7	0.0431	288*	263
CCOC(=O)N1CCC(NS(=O)(=O)c2ccc3c(c2)C(C)(C)C(=O)N3C)CC1	-16.6*	-0.0356	-0.227	-0.3	6.5	0.457	579	240
COc1c(C)cc(Br)cc1C(=O)O	-12.6*	-0.372	-0.283	1.4	0.9	0.484	710	203
CCN(C(=O)Cc1c(C(=O)O)[nH]c2ccccc12)c1cc(OC)ccc1OC	-2.24*	-1.25	-0.0249	3.9	-4.6	-0.637	448	207
